Assay [1] relates to Human papillomavirus type 1a protein E7 (residues 44-93). Description: small molecules binding HPV E7 44-93 – biochemical, small-molecule microarray, residues 44-93, 635 nm fluorescence, primary screen (AID 1108).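 Also: E7 fragment applied at 1 µg/mL in TBST for 1 h at 4 C; score combines spot fluorescence with its signal to noise ratio.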 Conditions: fluorescence 635 nm, higher = more signal.
Assay [2] is described as follows: hepatitis C replication reporter changes, two-sided – Huh7 cells, luciferase reporter, HCV replication inhibitor project, primary screen (AID 1109).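 Also: huh7 hepatoma cells harbouring a luciferase neomycin HCV replicon reporter; luciferase luminescence as measure of HCV replicon replication; test concentration not given here.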 Particulars: Huh7 HCV replicon luciferase reporter, 48 h; higher = more signal. In general terms: A reporter such as luciferase makes a cellular process visible.
Assay [3] addresses Left-right determination factor 2 (Homo sapiens) (UniProt O00292). Description: small molecules binding LEFTY2 protein – biochemical, small-molecule microarray, 635 nm fluorescence scan, primary screen (AID 1110). Particulars: higher = more signal.
Assay [4] deals with Calmodulin-1 (Homo sapiens) (UniProt P0DP23). Description: small molecules binding calmodulin-1 with EGTA – biochemical, small-molecule microarray, Cy5-labelled CALM1, profiling panel (AID 1111).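 Also: labelled calmodulin applied in Tris saline Tween buffer holding calcium plus EGTA and DTT.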 Particulars: Cy5-CALM1 binding fluorescence, higher = more signal.
For assay [5] the target is unchanged. Description: small molecules binding Ca-loaded calmodulin-1 – biochemical, small-molecule microarray, Cy5-labelled CALM1, plus calcium, artefact control for SMM control-protein annotation, profiling panel (AID 1112).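 Also: score merges spot fluorescence with signal to noise from triplicate slides.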 Conditions: Cy5-CALM1 binding fluorescence, higher = more signal.
Assay [6] is described as follows: probe aWnt5a binding to arrayed compounds – biochemical, biotinylated probe, 635/667 nm fluorescence, primary screen (AID 1113).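 Also: score merges 667 nm fluorescence intensity with signal-to-noise per printed feature.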 Conditions: small-molecule microarray, higher = more signal.
The nature of assay [7]: probe aShh binding to arrayed compounds – biochemical, biotinylated probe, 635/667 nm fluorescence, primary screen (AID 1114).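 Also: probe is biotin-labelled aShh protein from a stem cell growth factor screen; measures binding of labelled protein to compounds printed on the slide; score merges feature fluorescence at 667 nm with signal-to-noise.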 Particulars: small-molecule microarray, higher = more signal.
Assay [8] in a line: probe aNog binding to arrayed compounds – biochemical, biotinylated probe, 635/667 nm fluorescence, primary screen (AID 1115).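 Also: probe is biotinylated aNog protein used at 0.15 µg/mL for 1 h at 4 C; z-score combines 667 nm fluorescence of each spot with its signal to noise.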 Conditions: small-molecule microarray, higher = more signal.
For assay [9], the target named is Torsin-1A-interacting protein 1 (Homo sapiens) (UniProt Q5JTV8). Briefly: compound microarray binding of lysate hLAP1 – cell lysate, small-molecule microarray, COS7 lysate, 635/667 nm fluorescence, primary screen (AID 1116). Conditions: 635 nm fluorescence, higher = more signal.
Assay [10] has as its target Alpha-bungarotoxin (Bungarus multicinctus) (UniProt P60615). Briefly: compounds binding labelled alpha-BTX control protein – biochemical, small-molecule microarray, Alexa647 label, 635/667 nm fluorescence, artefact control for SMM control protein annotation, profiling panel (AID 1117). Conditions: alpha-BTX-A647 binding fluorescence, higher = more signal.
Assay [11] has as its target Albumin (Bos taurus) (UniProt P02769). Description: compounds binding labelled BSA control protein – biochemical, small-molecule microarray, Alexa647 label, 635/667 nm fluorescence, artefact control for SMM control protein annotation, profiling panel (AID 1118).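 Also: score merges 667 nm emission intensity and signal-to-noise per printed compound spot.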 Particulars: BSA-A647 binding, fluorescence 635 nm, higher = more signal.
Assay [12] is described as follows: probe aXIP binding to arrayed compounds – biochemical, NeuroSMM set, 635/667 nm fluorescence, primary screen (AID 1119).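 Also: probe is the protein aXip251-270 applied at 1 µg/mL to compound-printed slides; binding of probe to printed compounds measured as 667 nm fluorescence plus signal to noise.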 Particulars: small-molecule microarray, higher = more signal, called active from +8 up or from −8 down.
Assay [13] can be described thus: probe aNOTCH3 binding on compound microarray – biochemical, small-molecule microarray, 635/667 nm fluorescence, primary screen (AID 1120).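 Also: probe is a biotin-tagged antibody raised against NOTCH3 rather than NOTCH3 protein; score merges spot fluorescence near 667 nm with spot signal to noise.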 Conditions: higher = more signal.
A short description of assay [14]: probe aNOTCH2 binding on compound microarray – biochemical, small-molecule microarray, 635/667 nm fluorescence, primary screen (AID 1121).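 Also: score merges feature fluorescence read at 667 nm with its signal to noise.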 Conditions: higher = more signal.
Assay [15] has as its target Carbonic anhydrase 2 (Homo sapiens) (UniProt P00918). Briefly: compounds binding carbonic anhydrase 2 – biochemical, small-molecule microarray, Alexa647-labelled CAII, profiling panel (AID 1122). Conditions: CAII-A647 binding fluorescence, higher = more signal.
A short description of assay [16]: COS7 lysate on small-molecule microarray, probe aHis, 635 nm (AID 1123).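 Also: z-score combines 667nm fluorescence intensity with signal-to-noise per printed compound spot.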 Conditions: COS7 cell lysate, fluorescence, higher = more signal.
Assay [17] is described as follows: probe aLAP1 signal on lysate-treated microarray – cell lysate, small-molecule microarray, COS7 lysate, primary screen (AID 1124).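 Also: lysate comes from COS7 cells expressing LAP1 and is applied at 0.3 µg/mL; score merges spot fluorescence near 667 nm with signal-to-noise over triplicate slides.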 Particulars: probe aLAP1, fluorescence, higher = more signal.
Assay [18] deals with Sam68 (KHDRBS1). Description: compounds binding KHDRBS1 protein – biochemical, small-molecule microarray, 635 nm fluorescence, primary screen (AID 1125).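 Also: score merges 667 nm channel intensity with signal to noise over triplicate slides.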 Particulars: higher = more signal.
In assay [19] the test system is Chordin-like protein 2 (CHRDL2). Briefly: compounds binding chordin-like 2 – biochemical, small-molecule microarray, 635 nm fluorescence, primary screen (AID 1126).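 Also: printed compound slides probed with Chrdl2 protein at 4 µg/mL for 1 h at 4 C; score merges 667 nm emission intensity with signal to noise over three replicate slides.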 Particulars: fluorescence 635 nm, higher = more signal.
Assay [20] deals with Concanavalin-A (Canavalia ensiformis) (UniProt P02866). Description: compounds binding concanavalin A lectin – biochemical, small-molecule microarray, Alexa647 label, 635 nm, artefact control for SMM control protein annotation, primary screen (AID 1127).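 Also: z combines 667 nm emission intensity with signal-to-noise across three replicate slides.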 Particulars: ConA-A647 binding fluorescence, higher = more signal.

The source of these data is PubChem BioAssay.

Activity calls are given as the source filed them.

Alpha-bungarotoxin (Bungarus multicinctus), sequence (P60615 whole entry, looked up): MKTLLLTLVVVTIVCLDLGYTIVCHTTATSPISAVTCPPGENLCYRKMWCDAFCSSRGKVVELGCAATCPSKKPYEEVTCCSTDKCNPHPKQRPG
Torsin-1A-interacting protein 1 (Homo sapiens), sequence (Q5JTV8 whole entry, looked up): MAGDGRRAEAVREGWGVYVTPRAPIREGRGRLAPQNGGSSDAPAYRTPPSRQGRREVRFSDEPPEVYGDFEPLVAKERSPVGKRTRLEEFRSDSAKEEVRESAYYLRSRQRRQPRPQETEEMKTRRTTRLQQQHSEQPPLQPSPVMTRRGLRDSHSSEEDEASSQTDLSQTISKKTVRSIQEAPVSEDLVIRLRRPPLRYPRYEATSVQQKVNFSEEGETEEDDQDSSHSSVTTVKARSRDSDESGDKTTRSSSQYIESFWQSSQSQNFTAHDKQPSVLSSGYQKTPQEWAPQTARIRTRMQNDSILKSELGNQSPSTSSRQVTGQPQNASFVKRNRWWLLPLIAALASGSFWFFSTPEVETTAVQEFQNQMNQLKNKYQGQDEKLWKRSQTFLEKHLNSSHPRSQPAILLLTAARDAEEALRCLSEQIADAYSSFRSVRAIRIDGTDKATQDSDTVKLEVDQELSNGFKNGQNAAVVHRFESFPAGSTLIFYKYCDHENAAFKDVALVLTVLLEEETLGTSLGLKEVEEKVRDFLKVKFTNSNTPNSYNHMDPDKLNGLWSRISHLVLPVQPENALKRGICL
Left-right determination factor 2 (Homo sapiens), sequence (O00292 whole entry, looked up): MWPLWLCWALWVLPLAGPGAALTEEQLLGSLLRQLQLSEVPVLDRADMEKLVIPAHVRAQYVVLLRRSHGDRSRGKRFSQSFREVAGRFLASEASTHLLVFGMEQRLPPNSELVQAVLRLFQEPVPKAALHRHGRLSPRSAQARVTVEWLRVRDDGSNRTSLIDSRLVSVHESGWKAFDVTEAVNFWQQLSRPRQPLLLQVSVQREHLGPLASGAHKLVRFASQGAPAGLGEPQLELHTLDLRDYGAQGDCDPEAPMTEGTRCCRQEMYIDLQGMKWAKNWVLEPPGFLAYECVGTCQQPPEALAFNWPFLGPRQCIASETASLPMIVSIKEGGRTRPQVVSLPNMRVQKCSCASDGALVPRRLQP
Concanavalin-A (Canavalia ensiformis), sequence (P02866 whole entry, looked up): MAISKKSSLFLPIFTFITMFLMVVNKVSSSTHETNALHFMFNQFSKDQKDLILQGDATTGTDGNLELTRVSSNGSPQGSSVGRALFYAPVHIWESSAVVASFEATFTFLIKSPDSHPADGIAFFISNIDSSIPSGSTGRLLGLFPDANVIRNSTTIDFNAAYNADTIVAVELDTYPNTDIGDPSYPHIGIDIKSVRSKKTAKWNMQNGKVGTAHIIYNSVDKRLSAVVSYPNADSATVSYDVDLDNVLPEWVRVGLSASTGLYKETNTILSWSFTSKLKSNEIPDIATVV
Albumin (Bos taurus), sequence (P02769 whole entry, looked up): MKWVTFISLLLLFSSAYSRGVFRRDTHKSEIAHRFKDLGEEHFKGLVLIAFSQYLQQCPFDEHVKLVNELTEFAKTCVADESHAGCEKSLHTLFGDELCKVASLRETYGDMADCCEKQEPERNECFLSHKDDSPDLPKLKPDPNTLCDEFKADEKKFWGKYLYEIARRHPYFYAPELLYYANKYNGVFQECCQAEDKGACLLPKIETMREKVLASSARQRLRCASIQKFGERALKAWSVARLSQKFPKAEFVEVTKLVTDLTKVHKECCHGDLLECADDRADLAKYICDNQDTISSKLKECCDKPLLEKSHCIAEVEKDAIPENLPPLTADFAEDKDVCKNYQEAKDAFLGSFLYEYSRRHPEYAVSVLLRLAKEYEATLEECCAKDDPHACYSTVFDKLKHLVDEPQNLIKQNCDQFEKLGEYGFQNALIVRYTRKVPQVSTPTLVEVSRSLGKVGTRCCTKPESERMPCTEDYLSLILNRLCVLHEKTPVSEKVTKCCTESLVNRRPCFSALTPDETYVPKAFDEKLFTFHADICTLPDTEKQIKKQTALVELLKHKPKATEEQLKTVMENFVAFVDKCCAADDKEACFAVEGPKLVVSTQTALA

Turning to `COc1ccccc1CN1C(=O)c2ccccc2[C@](Cc2ccccc2I)(C(=O)NC(C)C)[C@@H]1c1ccc(CO)cc1`, the composite z-score in assay [1] is 1.46; in assay [3], 0.242; in assay [4] it was 0.704; in [5] it was 0.0649; in assay [6], -0.0455; in [7], 0.131. The composite z-score is -0.402 in assay [8]; 0.855 in [9]; 1.41 in assay [10]; 0.894 in assay [11]; 0.101 in assay [13]; -0.123 in assay [14]. For the same compound, the composite z-score amounted to 0.131 in [15]; 2.39 in [16]; 0.226 in assay [17]; 1.3 in [18]; 0.286 in assay [19]; 1.16 in [20]. The same compound returned a z-score in assay [2] of -2.22. Further, in [12], the composite Z-score is 0.338 (inactive).
In the case of `C=CCNC(=O)[C@@H]1[C@H]2C(=O)O[C@H](c3ccccc3)[C@H](c3ccccc3)N2[C@H](c2ccc(OCCO)cc2)[C@@]12C(=O)N(C(=O)OCCOC)c1ccc(C#CC3=CCCCC3)cc12`, the composite z-score in assay [1] was 1.34; in assay [3] it was 0.509; in [4], 1.66; in assay [5], 0.283; in assay [6], -0.0051; in assay [7], 0.13. Further, the composite z-score in [8] was -0.375; in assay [9], 0.642; in [10], 0.84; in assay [11], 0.498; in assay [13], 0.144; in [14], -0.0832. Besides, the composite z-score worked out at 0.621 in assay [15]; 0.634 in assay [16]; 0.923 in [17]; 1.3 in [18]; 0.606 in assay [19]; 1.15 in assay [20]. The compound further came in with a z-score in assay [2] of -1.68. Further, the composite Z-score in assay [12] is 0.223 (inactive).
For the compound `C[n+]1ccc(CCCO)cc1`, the composite z-score in assay [1] was -0.225; in assay [3] it was 0.0525; in [4] it was -0.628; in assay [5], 0.371; in assay [6], -0.0462; in assay [7], 0.475. The composite z-score in assay [8] is -0.253; in assay [9], 1.26; in assay [10], -0.739; in assay [11], -0.911; in [13] it was 0.182; in assay [14] it was -0.0211. In addition, the composite z-score in assay [15] is 0.321; in assay [16] it was 2.53; in assay [17] it was 1.6; in [18] it was 0.0844; in assay [19] it was 0.127; in assay [20] it was -0.0858. This compound displayed a z-score in assay [2] of -0.125. The composite Z-score in assay [12] is 0.165 (inactive).
For the compound `COC(=O)[C@@]1(Cc2ccc(OC)cc2)[C@H]2c3cc(C(=O)N(C)C)n(Cc4ccccc4)c3C[C@H]2CN1C(=O)c1ccccc1`, the composite z-score in assay [1] was 1.34; in assay [3] it was -0.367; in assay [4] it was 1.63; in assay [5], 1.03; in [6], -0.0681; in assay [7], -0.12. Besides, the composite z-score in assay [8] was -0.759; in assay [9], -0.681; in assay [10], 0.187; in assay [11], 0.864; in assay [13] it was 0.0372; in assay [14] it was -0.0505. In addition, the composite z-score was 0.366 in assay [15]; 1.86 in assay [16]; 0.421 in assay [17]; 0.92 in [18]; -0.393 in [19]; 0.435 in assay [20]. The compound further returned a z-score in assay [2] of -1.66. Moreover, the composite Z-score in assay [12] was -0.96 (inactive).
`COC(=O)[C@@]1(Cc2ccc(F)cc2)[C@H]2c3cc(C(=O)N4CCCC4)n(CCF)c3C[C@H]2CN1C(=O)c1ccccc1`: the composite z-score is 1.13 in assay [1]; -0.359 in assay [3]; 2.74 in assay [4]; 1.32 in assay [5]; 1.04 in assay [6]; 1.79 in assay [7]. Besides, the composite z-score in [8] was 2.99; in assay [9] it was 2.42; in [10], 0.602; in assay [11] it was 1.09; in assay [13], 1.82; in assay [14], 0.948. The composite z-score in [15] was determined as 0.811; in [16], 3.46; in assay [17] it was 0.829; in assay [18], 0.37; in [19], 0.294; in assay [20], 0.857. Also, the z-score in [2] was -1.43. Besides, in assay [12], the composite Z-score was 0.803 (inactive).
